HP1b chromo inh: HP1-beta chromodomain-methylated histone interaction inhibition. P83916. AlphaScreen HP1-beta / biotin-H3K9me3 peptide binding. Potency, µM (highest dose often 114 µM), actives largely listed as inhibitors. 390,000 tested, 0.56% active. AID 540317; note: nearly all actives have a fitted effect of over 70% in size
Target sequence (P83916 whole entry, looked up): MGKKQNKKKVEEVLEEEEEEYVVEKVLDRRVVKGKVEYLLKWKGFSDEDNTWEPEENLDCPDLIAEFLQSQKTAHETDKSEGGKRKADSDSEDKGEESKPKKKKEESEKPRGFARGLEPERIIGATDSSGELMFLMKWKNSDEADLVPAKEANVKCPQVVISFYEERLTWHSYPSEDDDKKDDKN
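Compound inhibition of the preformed complex between 50 nM HP1-beta and 50 nM biotinylated H3K9me3 peptide was read by AlphaScreen. Buffer was PBS pH 7.4 with 0.01% Tween-20. Incubations ran 30 min at room temperature, with 10 ug/mL donor/acceptor beads.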
PLK1 PBD block: blocks phosphopeptide binding to human PLK1 polo-box domain; Potency, µM, actives largely listed as inhibitors; AID 720504; P53350; 360,000 tested, 2.8% active; Plk1 PBD binding of FITC phosphopeptide, fluorescence polarization; note: series mostly up to about 57 µM; nearly all actives have a fitted effect of over 65% in size
G9a inh: blocks human histone lysine methyltransferase G9a | G9a H3K9 monomethylation, AlphaScreen, 2 h | Potency, µM (series often up to 102 µM), usual class: inhibitors | 350,000 tested, 8.8% active | AID 504332; note: nearly all actives have a fitted effect of over 75% in size
Target sequence (Q96KQ7 913-1193 limits assumed): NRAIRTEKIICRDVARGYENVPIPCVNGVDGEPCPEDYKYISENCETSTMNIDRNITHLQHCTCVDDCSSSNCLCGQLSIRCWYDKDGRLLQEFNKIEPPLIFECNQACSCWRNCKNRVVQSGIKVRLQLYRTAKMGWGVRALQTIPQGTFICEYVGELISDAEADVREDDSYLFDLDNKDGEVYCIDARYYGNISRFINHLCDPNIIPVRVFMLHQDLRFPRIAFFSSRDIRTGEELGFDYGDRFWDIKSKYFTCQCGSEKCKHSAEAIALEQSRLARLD
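G9a (20 nM) was preincubated 15 min with compound, then reacted 2 h at room temperature with 500 nM biotin-H3K9 peptide and 20 µM SAM. Monomethyl-H3K9 detected by AlphaScreen using anti-H3K9me1 antibody.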
JMJD2A Tudor: blocks the human JMJD2A Tudor domain; AlphaScreen JMJD2A-Tudor / H3K4me3 peptide binding; 390,000 tested, 4.4% active; Potency, µM (highest dose often 114 µM), most hits filed as inhibitors; note: nearly all actives have a fitted effect of over 50% in size
Sfp PPTase inh: inhibitors of Bacillus subtilis Sfp phosphopantetheinyl transferase; Q9F4F7; Biochemical Sfp PPTase activity, qHTS; Potency, µM, most hits filed as inhibitors; 310,000 tested, 3.5% active; AID 1490;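 note: the enzyme is Sfp with the accession as filed and its product quenches rhodamine fluorescence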
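Fluorescence-quenching assay: 15 nM Sfp-PPTase preincubated 15 min at room temperature with compound, then 5 uM rhodamine-CoA and 12.5 uM BHQ-2-labelled YbbR peptide added. Fluorescence (ex 525/em 598 nm) read at start and after 30 min; difference gives rate.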
BAZ2B inh: inhibitors of human BAZ2B bromodomain | Q9UIF8 | AlphaScreen BAZ2B-H3K14Ac peptide displacement | Potency, µM (doses to about 114 µM), hits mostly inhibitors | 360,000 tested, 4.4% active | AID 504333; note: nearly all actives have a fitted effect of over 60% in size
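AlphaScreen displacement of biotin-H3(5-23)K14Ac peptide (50 nM final) from BAZ2B (50 nM final) in PBS pH 7.4, 0.01% Tween-20; complex preformed 30 min RT, then compounds (top 110 uM) 30 min RT, beads 20 min dark.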
Numbers stand for hits; . = inactive; ? = inconclusive; / = no result given; [ ] = another dose, or the depositor's remark. Most compounds without a hit are left out; they make up all but 12% or so of the library. Calls come from the whole dose curve; as a rule, active = well fitted curve in the direction sought with a large enough effect; inconclusive = small, poorly fitted or top-dose-only effect, or another doubt; inactive = no such curve, though single readings can be large; an effect the other way counts as inactive or inconclusive.

SMILES	HP1b chromo inh	PLK1 PBD block	G9a inh	JMJD2A Tudor	Sfp PPTase inh	BAZ2B inh
CCOC(=O)c1ccc(CN(Cc2ccc(Cl)cc2Cl)S(=O)(=O)c2cccc(Cl)c2)cc1	.	/	.	.	/	.
O=C(NCCc1ccccc1)c1ccc(Nc2nc3ccccc3n3nnnc23)cc1	.	/	.	.	/	.
CN(C(=O)COC(=O)C1COc2ccccc2O1)c1c(N)n(Cc2ccccc2)c(=O)[nH]c1=O (configuration not stated)	.	.	44.7µM	.	/	.
CCOC(=O)C1=C(C)N=c2sc(=Cc3ccc(OCC(=O)O)cc3)c(=O)n2C1c1ccc(SC)cc1 (configuration not stated)	/	.	/	/	/	/
O=C1N=c2ccccc2=C1c1sc(Nc2ccc(O)cc2)nc1O	.	.	79µM	?	56µM	56µM
O=C(Cn1c(=O)n(Cc2ccc(F)cc2)c(=O)c2sc3ccccc3c21)Nc1ccc(F)cc1F	.	/	.	.	/	.
COc1cccc(-c2nc(SCC(=O)Nc3nc(-c4ccccc4)c(C)s3)[nH]c(=O)c2C#N)c1	.	21µM	?	.	.	?
COc1ccc(C2/C(=C(/O)c3ccc4c(c3)CC(C)O4)C(=O)C(=O)N2CCN2CCOCC2)cc1 (configuration not stated)	.	.	44.7µM	.	.	.
COc1cccc(C(=O)N2CCN(C3CCN(Cc4ccccc4)CC3)CC2)c1	/	/	8.9µM	/	?	28µM
COc1cccc(CNC(=O)c2cc(=O)[nH]c3ccc(S(=O)(=O)N4CCCC4)cc23)c1	.	/	.	.	/	.
CCn1cc2nc(SCc3cc(C)ccc3C)n(CCc3ccccc3)c(=O)c2n1	.	/	.	.	/	.
COc1ccccc1N1CCN(S(=O)(=O)c2cccs2)CC1	.	.	.	.	.	.
CN(C)c1nc(-c2cn(CCC#N)c3ccccc23)cs1	.	27µM	28µM	50µM	.	?
CSc1nsc(SCC(=O)Nc2ccc(OC(C)=O)cc2)n1	.	.	.	.	.	.
CCc1ccccc1NC(=S)N1CCC(NC(=O)c2ccc(OC)cc2)CC1	.	.	.[0.501 µM]	.	.	.
CC[N+](CC)(CC#Cc1ccccc1)CC(=O)c1ccc(Cl)cc1	.	.	7.1µM	.	.	.
O=C(NC1CCCCC1)C(=S)NCCc1ccccc1	.	24µM	11µM	.	28µM	.
COc1ccc(C(C)NC(=S)NC2CCCC2)cc1OC (configuration not stated)	.	.	18µM	.	.	.
COc1ccc(C(=O)Nc2nnc(SCc3cc(=O)c4cc(C)cc(C)c4[nH]3)s2)cc1	.	/	.	.	/	.
CC1(C)Cc2c(sc3c2c(=N)n(Cc2ccco2)c(=O)n3Cc2ccccc2)CO1	.	?	?	.[11.4 µM]	.	79µM
CNc1c(NC(=O)C2CCC(C)CC2)c(=O)oc2ccccc12 (configuration not stated)	.	.	.	.	?	.
CC1(c2ccc3c(c2)OCCCO3)NC(=O)N(CC(=O)NCCc2ccccc2)C1=O (configuration not stated)	.	.	.[2.33 µM]	.	/	.
CCCN1CCN(C(=O)C2CCN(S(=O)(=O)c3ccc4c(c3)NC(=O)C(C)S4)CC2)CC1 (configuration not stated)	.	.	.	.	.	.
O=C(O)CC1=C(O)C(=O)N(c2ccccc2)C1c1ccc(Br)cc1 (configuration not stated)	.	.	.[0.501 µM]	.	.	.
COc1cc(CNCCSc2nnnn2C)cc(Br)c1OCc1ccc(F)cc1	.	.	.[2.33 µM]	.	14µM	.
O=C(CN1C(=O)c2ccc([N+](=O)[O-])cc2C1=O)NCc1ccco1	.	.	.	.	.	.
